Sampled rows, rich in hits. Any-hit rate of the full collection: about 11%.
NS1 function inh = blocks influenza NS1 protein function | Potency, µM (series often up to 46.1 µM), inactives show at the highest dose activity, positive = more growth | actives 0.4% (n = 270,000) | AID 2326; calls by dose curve; further: potency means the concentration at half of the fitted maximal effect; actives are rising curves; nearly all actives have a fitted effect of over 50% in size
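Read-out: OD600 growth recovery of NS1-expressing budding yeast. Cells grown overnight at 30C in -URA glucose medium, washed, resuspended and diluted 1:100 in 2% galactose assay medium, pH 6.0. Same strain lacking NS1 served as positive control.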
Pf growth 48h = inhibits P. falciparum growth in the first generation, 48 h. P. falciparum luciferase growth in erythrocytes, 48 h. Potency, µM (highest dose often 28.7 µM), inactives show top-dose activity change, negative = inhibition, hits mostly inhibitors. actives 5.9% (n = 310,000). AID 504832; further: potency means the concentration at half of the fitted maximal effect; on the % scale 0 is the no-effect control and ±100 the full control effect
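Cell-based growth assay: transgenic P. falciparum expressing firefly luciferase, cultured in red cells within RPMI 1640 containing 0.5% w/v Albumax, 24 mM bicarbonate and gentamycin. A drop in luciferase activity indicates inhibition.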
Pf growth 96h = P. falciparum growth inhibition at 96 hours | actives 6.9% (n = 320,000) | P. falciparum luciferase reporter growth, 96 h | Potency, µM (top dose mostly 28.7 µM), without a hit: top-dose activity change, negative = inhibition, usual class: inhibitors | AID 504834; further: potency means the concentration at half of the fitted maximal effect; on the % scale 0 is the no-effect control and ±100 the full control effect
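Cell-based qHTS: luciferase-tagged P. falciparum in erythrocytes (2% hematocrit, 0.05% parasitemia final) incubated with compounds for 96 hours, 37 C, 5% CO2; luciferase detection reagent then added and luminescence measured.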
Vaccinia Venus = inhibitors of vaccinia virus (Venus reporter); Vaccinia virus Venus reporter expression, fluorescence; Potency, µM (doses to about 36.5 µM), for the others: top-dose activity change, negative = inhibition, most hits filed as inhibitors; actives 0.46% (n = 330,000); calls by dose curve; tested in A549 cells; further: potency means the concentration at half of the fitted maximal effect; on the % scale 0 is the no-effect control and ±100 the full control effect; nearly all actives have a fitted effect of over 30% in size
HCV inhibitor = inhibitors of hepatitis C virus infection. Huh7.5.1 HCVcc-Cre infection, luciferase reporter, 44 h. Potency, µM (highest dose often 41.8 µM), without a hit: at the top dose activity change, negative = inhibition, actives largely listed as inhibitors. actives 3.4% (n = 340,000); further: potency means the concentration at half of the fitted maximal effect; on the % scale 0 is the no-effect control and ±100 the full control effect
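Compounds are dispensed onto cells plated 4 h earlier at 1,000 per well, with HCVcc-Cre virus (about 0.5 moi) added next. Following 44 h of culture, luminescent signal is measured for 15 sec after 15 min with substrate at room temperature.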
VACV mCherry inh = vaccinia inhibition (mCherry reporter); actives 0.63% (n = 310,000); Potency, µM (highest dose often 36.5 µM), for the others: at the highest dose activity change, negative = inhibition, actives largely listed as inhibitors; Vaccinia virus mCherry reporter infection, fluorescence; calls by dose curve; tested in A549 cells; further: potency means the concentration at half of the fitted maximal effect; on the % scale 0 is the no-effect control and ±100 the full control effect; nearly all actives have a fitted effect of over 35% in size
Flu NS1 inh = validation of influenza NS1 protein function inhibitors. shares compounds with NS1 function inh. 1,400 tested, under 10 active. influenza NS1 function cell assay, 15-point titration. activity change, negative = inhibition, % at 32.9 µM. AID 492980; calls by dose curve; further: 0% is about no effect
Flu PR8 replic = reduces influenza A/PR/8/34 replication in MDCK cells. shares compounds with NS1 function inh. MDCK infected influenza A/PR/8/34, virus titer TCID50; stronger effect = lower value. virus titer (log TCID50), log10 TCID50 at 5 µM. actives 30% (n = 95). AID 504647; call rule not given here
* = called active by the depositor; i = inactive; ? = inconclusive; nt = no result shown; [ ] = dose if it differs, or a comment. Unless noted, the call rests on the fitted dose curve; in most records, active means well fitted inhibition curve with a large enough effect; inconclusive means small, poorly fitted or top-dose-only effect, or another doubt; inactive means no such curve, though single readings can be large or run the other way.

SMILES	NS1 function inh	Pf growth 48h	Pf growth 96h	Vaccinia Venus	HCV inhibitor	VACV mCherry inh	Flu NS1 inh	others
CC(C)Sc1nnc([C@@H](N)Cc2ccccc2)o1	?	51%	88%	nt	14%	nt	-3
CN(Cc1ccccc1)c1ccc(C(CC(N)=O)NC(=O)c2ccc(Br)cc2)cc1[N+](=O)[O-] (stereo unspecified)	5µM*	?	-8%	-30%	?	-1%	?
Cc1ccc(-c2nc3ncccn3c2NC(=O)C2CC2)cc1	-12%	6%	?	-10%	-8%	nt	nt
CCOCCCNC(=S)N1CCCN(c2nc3cc(C)ccc3cc2C#N)CC1	nt	-13%	0%	2%	4%	i	nt
COc1cc(C(C(=O)NC2CCCCC2)N(C(=O)Cc2c[nH]c3ccccc23)c2ccc(C)cc2)cc(OC)c1OC (stereo unspecified)	11µM*	0%	-16%	?	1%	?	14
N#CC1=C(N)NC(SCC(=O)O)=C(C#N)C12CCCC2	2.2µM*	-14%	97%[5.75 µM]	-8%	11%	nt	0
COc1ccc(-c2ccc([C@H]3[C@H]4C=CC[C@@H](C)[C@@H]4C(=O)N3Cc3ccccc3)c(F)c2)cc1C	?	10µM*	?	-9%	20%	i	-6
O=C(N/N=C1\CC2CC=CC12)c1ccc(COc2ccccc2)cc1 (stereo unspecified)	5.6µM*	-17%	?	nt	?	nt	-16
COc1ccccc1CNC(=O)c1cc(-c2ccccc2)n[nH]1	nt	nt	nt	4%	nt	-18%	nt
O=C(Nc1ccc2c(c1)CCC2)c1cc(S(=O)(=O)Nc2ccc(F)cc2)c(Cl)cc1Cl	14µM*	-13%	?	-27%	?	-17%	27	Flu PR8 replic=8
COc1ccc(/C(C)=N\NS(C)(=O)=O)c(OC)c1	?	29%	41%	-9%	-9%	-13%	-3
COc1ccccc1CNc1nc2nc(C)c(Cl)c(=O)n2[nH]1	10%	-20%	50%	nt	13%	nt	nt
N#C/C(=C\c1ccc(O)c(O)c1)C(=O)N1CCCC1	nt	?	?	nt	-10%	nt	nt
O=C1CCC(/C=C/c2ccccc2)=NN1	nt	17%	24%	3%	-4%	i	nt
Cn1cc(C(=O)N2CCN(C(=O)c3ccco3)CC2)c2c3ccccc3n(C)c2c1=O	4µM*	6%	0%	-15%	-8%	-31%	-7
Cc1ccc(-c2ccc(C3C(C#N)=C(N)Oc4n[nH]c(C)c43)o2)cc1 (stereo unspecified)	-53%	?	-20%	nt	15%	nt	nt
CCCCNC(=O)c1onc(CCl)c1C(=O)OC	1.1µM*	-3%	?	?	-17%	?	-8
O=S(=O)(N/N=C/c1ccc2c(c1)OCCO2)c1ccccc1	?	0%	45%	-10%	nt	-15%	3
CCC(C)[C@H](NC(=O)NCc1cccc(OC)c1)C(=O)OC (stereo partly specified)	2.2µM*	48%	21%	-7%	14%	-12%[1.46 µM]	-9
CC1CCN(C(=O)Cn2c(=O)oc3ccccc32)CC1	3.5µM*	14%	0%	-6%	8%	nt	-2
COc1cccc(CN(C(=O)Cc2c[nH]c3ccccc23)C(C(=O)NC2CCCCC2)c2cccs2)c1 (stereo unspecified)	7.1µM*	9.3µM*	12µM*	nt	?	nt	-8
COc1ccc(C2CC(=O)C=C(NNS(=O)(=O)c3ccc(C)cc3)C2)cc1 (stereo unspecified)	4µM*	12%	56%	-14%	-8%	-7%	15
Cc1ccc(S(=O)(=O)N(Cc2ccccc2)c2ccccc2C(=O)Nc2ccccc2C(=O)NCc2ccco2)cc1	7.9µM*	10µM*	?	nt	8%	nt	-20
COc1ccc(OCc2cc(=O)c3ccc4c(c3o2)C=CC(C)(C)O4)cc1OC	nt	nt	nt	-20%	?	i	nt
CN(C)c1ccnc(-n2cccc2/C=N/OCc2cccc(F)c2)c1C#N	-8%	nt	?	-12%	4%	nt	nt
SMILES	NS1 function inh	Pf growth 48h	Pf growth 96h	Vaccinia Venus	HCV inhibitor	VACV mCherry inh	Flu NS1 inh	others
CCc1c(C(=O)OC)nnc2cc(C)nn12	7%	nt	-2%	nt	15%	nt	nt
O=C(NC1CCCCC1)OCCN1CCN(Cc2ccccc2)CCC1=O	-6%	-7%	-17%	nt	-3%[8.37 µM]	nt	nt
CCN1CCC(N(Cc2ccc3c(c2)OCO3)C(=O)Nc2cccc(C)c2C)CC1	nt	nt	nt	0%	nt	-11%	nt
Cc1ccc(-c2noc(CCC(=O)Nc3ccccc3C)n2)cc1	-2%	-13%	-3%	nt	?	nt	nt
O=[N+]([O-])c1ccc2nc(-[n+]3c(-c4ccccc4)cc(-c4ccccc4)cc3-c3ccccc3)[nH]c2c1	2%	?	?	?	?	?	nt
CC(C)Cc1cc(C(=O)NCc2ccc(Cl)cc2)no1	nt	nt	nt	2%	nt	-10%	nt
COc1ccc(Nc2nnc(SCC(=O)c3cc(C)n(CC4CCCO4)c3C)s2)cc1 (stereo unspecified)	?	5.9µM*	nt	-11%	?	-26%	3
Cc1ccc(S(=O)(=O)N2CCC(C(=O)Nc3ccccc3N3CCCCC3)CC2)cc1	5µM*	7.4µM*	13%	-1%	?	-18%	4
COc1cccc(C2CC(c3ccc(Cl)cc3)Nc3nc(N)nn32)c1 (stereo unspecified)	7.1µM*	39%	63%	-7%	4%	-5%	-11
O=C(Nc1cccnc1)c1ccc(NS(=O)(=O)c2cc([N+](=O)[O-])ccc2Cl)cc1	1%	1%	1%	nt	7%	nt	nt
CN(CC(=O)Nc1cccc(Cl)c1)S(=O)(=O)c1ccc2[nH]c3c(c2c1)CCCC3	nt	nt	nt	-6%	nt	-12%	nt
Cc1cc(-c2csc(NC(=O)c3ccc(=O)n(C)n3)n2)c(C)n1CC1CCCO1 (stereo unspecified)	20µM*	?	7.4µM*	-11%	?	-11%	12
COC(=O)c1cc(NC(=O)CN(c2ccc3c(c2)OCO3)S(C)(=O)=O)ccc1Cl	-14%	-8%	nt	-23%	1%	nt	nt
O=C(NC(=S)NC1CCS(=O)(=O)C1)c1cccs1 (stereo unspecified)	15%	2%	7%	-3%	0%	-17%	nt

Screening results deposited in PubChem by National Center for Advancing Translational Sciences (NCATS).
